This note sets out measurements from PubChem BioAssay.

Each structure is given as a SMILES string. Activity calls are given as the source filed them. No rule for the calls is given here.

For orientation: inhibition means the percentage by which the read-out fell short of the control.

This experiment deals with Pantothenate synthetase (Mycobacterium tuberculosis (strain ATCC 25618 / H37Rv)) (UniProt P9WIL5). The experiment can be described thus: Recombinant Mtb pantothenate synthetase (PanC) inhibitors, coupled enzyme, confirmatory (AID 375).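 Also: 0% = full reaction with vehicle and 100% = no enzyme background.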 Conditions: coupled enzyme assay; at 10 µM, hits give high values.
Sequence of Pantothenate synthetase (Mycobacterium tuberculosis (strain ATCC 25618 / H37Rv)) (P9WIL5 whole entry, looked up): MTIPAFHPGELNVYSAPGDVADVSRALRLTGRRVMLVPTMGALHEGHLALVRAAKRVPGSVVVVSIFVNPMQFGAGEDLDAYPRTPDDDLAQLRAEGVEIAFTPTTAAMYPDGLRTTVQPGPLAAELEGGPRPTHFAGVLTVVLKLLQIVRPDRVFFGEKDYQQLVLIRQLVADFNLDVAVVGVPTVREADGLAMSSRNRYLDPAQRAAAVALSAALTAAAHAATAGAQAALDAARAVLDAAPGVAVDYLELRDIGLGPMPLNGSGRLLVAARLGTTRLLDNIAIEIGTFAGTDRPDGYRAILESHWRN
`CCOCCCN(Cc1cc2cc(C)cc(C)c2[nH]c1=O)C(=O)N(CC)CC`: the inhibition is 0% (inactive). In the case of `Cc1cccc(NC(=O)CSc2nnc(-c3cc(C)n(-c4ccccc4)c3C)o2)c1C`, the inhibition was 0% (inactive). `Cc1nc2sc(C(c3cccc(F)c3)N3CCC(C)CC3)c(O)n2n1` (stereo not given): the inhibition was 0% (inactive). In the case of `CN(C)CCCn1c(N)c(C#N)c2nc(C#N)c(C#N)nc21` it was 0% (inactive); in that of `CCS(=O)(=O)N1CCCC(C(=O)NCc2cccc(OC)c2)C1` (stereo not given), 1% (inactive). `CSc1nnc(-c2cnccn2)n1Cc1ccccc1`: the inhibition was 0% (inactive). In the case of `CCOC(=O)N1CCN(Cc2ccccc2F)CC1`, the inhibition was 19% (inactive).

As to `N#CC1=C(N)Oc2n[nH]c(-c3ccncc3)c2C1c1ccsc1` (stereo not given), the inhibition was 0% (inactive).

For the compound `CCC[C@@H]1C[C@@H](C(=O)N[C@H]([C@@H](C)O)[C@H]2O[C@H](SC)[C@H](O)[C@@H](O)C2O)N(C)C1` (stereo not given in full), the inhibition is 0% (inactive). As to `CCOc1ccccc1NC(=O)C1CCCN1C(=O)OCc1ccccc1` (stereo not given), the inhibition was 0% (inactive). On to `O=C(CSc1nnc2c3cc(F)ccc3nc(-c3ccccc3)n12)N1CCOCC1`, for which the inhibition is 0% (inactive). Turning to `CC(=O)Nc1ccc2c(c1)nc(CCNC(=O)c1ccccc1)n2C`, the inhibition is 0% (inactive). `CC(=O)N1CCN(c2ccc(NC(=O)c3ccc(C(C)(C)C)cc3)cc2)CC1`: the inhibition was 0% (inactive).

`Cc1ccc(NC(=O)CSc2nnc(CCCCCNC(=O)OC(C)(C)C)o2)c(C)c1`: the inhibition was 6% (inactive). Next, `COc1ccccc1S(=O)(=O)n1cc(Cc2ccccc2)c(N)n1`: 0% (inactive); `COc1ccc(CN(C(=O)c2cccs2)c2nccs2)cc1OC`: 3% (inactive). Regarding `CCOC(=O)c1ccc(S(=O)(=O)NC2CCCCCCC2)n1C`, the inhibition was 0% (inactive). In the case of `O=C(CCN1C(=O)C2C3C=CC(C3)C2C1=O)NC1CCCc2ccccc21` (stereo not given) it was 1% (inactive); in that of `Nc1nonc1-c1noc(-c2ccccc2Br)n1`, 0% (inactive). In the case of `CCOC(=O)N1CCC(NC(=O)c2cc(C(=O)NC3CCCC3)ccc2CO)CC1` it was 1% (inactive); in that of `COc1ccc(CCn2c(-c3ccco3)nc3ccccc3c2=O)cc1OC`, 0% (inactive). For `Cc1cc(N2CCN(C)CC2)nc(N2CCOCC2)n1`, the inhibition was 0% (inactive). For `O=C(NCc1ccccc1)N1CCn2c(nc3ccccc32)C1`, the inhibition was 3% (inactive).

`CC1C(=O)C(C)C(c2cccs2)NC1c1cccs1` (stereo not given): the inhibition was 0% (inactive).

Turning to `Cc1cccc(NC(=O)c2ccc(S(=O)(=O)N(C)C)cc2)n1`, the inhibition was 0% (inactive). Regarding `O=C(NC1CCCCCCC1)C1CCN(c2nc3ccccc3o2)CC1`, the inhibition is 3% (inactive).

For `CCOc1cc(S(=O)(=O)N2CCC(Cc3ccccc3)CC2)c(OCC)cc1-n1cnnn1`, the inhibition is 7% (inactive). Regarding `O=C(CSc1nnc(COc2ccc(Cl)cc2)o1)OC1CCCCC1`, the inhibition is 0% (inactive).

Turning to `CCC1CCCN1Cn1cnc2c([nH]c3ccc(OC)cc32)c1=O` (stereo not given), the inhibition is 1% (inactive). Turning to `COc1cccc(CNC(=O)CCS(=O)(=O)c2cccc3nsnc23)c1`, the inhibition is 6% (inactive).

As to `CC(NC(=O)c1cn(C)c2ccc(S(=O)(=O)N3CCCC3)cc2c1=O)c1ccc2c(c1)OCCO2` (stereo not given), the inhibition is 0% (inactive). Regarding `CCOC(=O)CSC1=C(C#N)C(c2ccc3c(c2)OCO3)CC(=O)N1` (stereo not given), the inhibition is 0% (inactive). Take `c1coc(Cn2nnnc2CN2CCN(C3CCCC3)CC2)c1`: the inhibition was 0% (inactive).

Regarding `CC1=C(C(=O)OCc2ccccc2)C(c2ccc(C)o2)C2=C(CCCC2=O)N1` (stereo not given), the inhibition is 4% (inactive). In the case of `CCOC(=O)CCc1c(C)nc2cc(-c3ccc(F)cc3)[nH]n2c1=O` it was 0% (inactive); in that of `CCOC(=O)c1cc2sc(C)cc2n1CC(=O)Nc1cccc(C)c1C`, 0% (inactive); in that of `CC(C)Oc1cc2oc(=O)c3c(c2cc1Cl)CCC3`, 0% (inactive). In the case of `CCCOc1ccc(N2CC(C(=O)Nc3ccc4c(c3)OCO4)CC2=O)cc1` (stereo not given), the inhibition is 6% (inactive).

With `Cc1cc(-c2ccccc2)nc2cc(C(N)=O)nn12`, the inhibition is 12% (inactive). `Cn1c(C(=O)NCCC2=CCCCC2)cc2c(=O)n3ccccc3nc21`: the inhibition was 0% (inactive).
